# According to PubChem BioAssay (EPA / NIEHS):
# Records with an inconclusive call do not appear. Some structures have more than one record in an assay (separate samples or runs), and their calls can disagree. The source made the active and inactive calls. Rule for the calls, unless noted: active = hit-call score of the fitted dose curve at least 0.9, where 1 is the maximum; inactive = score below 0.9.
# What was measured:
# KRT18 (gene 3875) = assay: BSK_BE3C_Keratin818: BioMAP Diversity Plus: BE3C Assay for Keratin 818 Biomarker Activity (AID 2284282); settings: primary human bronchial epithelial cells
# Procedure, shortened: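 Chemicals are added to human lung bronchial epithelial primary cells (BE3C system) and incubated 24 h. Keratin 8/18 is then measured by ELISA, with parallel SRB total-protein staining gauging overt cytotoxicity.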
# [1] = read-out: Matrix Metallopeptidase 9 (MMP9), MMP9 (gene 4318); assay: BSK_BE3C_MMP9: BioMAP Diversity Plus: BE3C Assay for Matrix Metallopeptidase 9 (MMP9) Biomarker Activity (AID 2284283); settings: primary human bronchial epithelial cells
# Procedure, shortened: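 Endpoint is the ELISA MMP-9 signal in human primary bronchial epithelial cultures taken 24 h after chemical dosing. DMSO serves as negative control and baseline, with gain-of-signal fitting.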
# [2] = read-out: Plasminogen activator inhibitor-1 (PAI1), SERPINE1 (gene 5054); assay: BSK_CASM3C_PAI1: BioMAP Diversity Plus: CASM3C Assay for Plasminogen activator inhibitor-1 (PAI1) Biomarker Activity (AID 2284284); settings: primary human coronary artery smooth muscle cells;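 note: PAI-1 protein level measured by ELISA 24 h after dosing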
# [3] = read-out: Monocyte Chemoattractant Protein-1 (MCP1), CCL2 (gene 6347); assay: BSK_hDFCGF_MCP1: BioMAP Diversity Plus: hDFCGF Assay for Monocyte Chemoattractant Protein-1 (MCP1) Biomarker Activity (AID 2284285); settings: primary human foreskin fibroblasts
# Procedure, shortened: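 Human foreskin fibroblasts (hDFCGF system) were exposed to compound and secreted MCP-1 was measured by ELISA after 24 hours. Activity was fitted relative to DMSO. Cytotoxicity was checked by SRB total-protein staining in parallel cultures.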
# [4] = read-out: Intercellular Adhesion Molecule 1 (ICAM1), ICAM1 (gene 3383); assay: BSK_hDFCGF_ICAM1: BioMAP Diversity Plus: hDFCGF Assay for Intercellular Adhesion Molecule 1 (ICAM1) Biomarker Activity (AID 2284287); settings: primary human foreskin fibroblasts
# Procedure, shortened: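 Primary human foreskin fibroblasts (hDFCGF system) dosed with chemical; ICAM-1 quantified by ELISA at 24 h relative to DMSO. Parallel SRB total-protein staining to assess overt cytotoxicity.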
# [5] = read-out: TIMP metallopeptidase inhibitor 2 (TIMP2), TIMP2 (gene 7077); assay: BSK_hDFCGF_TIMP2: BioMAP Diversity Plus: hDFCGF Assay for TIMP metallopeptidase inhibitor 2 (TIMP2) Biomarker Activity (AID 2284289); settings: primary human foreskin fibroblasts
# Procedure, shortened: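 Primary human foreskin fibroblasts in the hDFCGF system, dosed for 24 h; TIMP-2 level measured by ELISA, fitted in the positive direction against DMSO; cytotoxicity checked in parallel by sulforhodamine B total protein staining.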
# [6] = read-out: Thrombomodulin, THBD (gene 7056); assay: BSK_LPS_Thrombomodulin: BioMAP Diversity Plus: LPS Assay for Thrombomodulin Biomarker Activity (AID 2284296); settings: primary human HUVEC with PBMC
# Procedure, shortened: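 Human umbilical vein endothelial cells co-cultured with PBMC and stimulated with LPS; cell-surface thrombomodulin measured by ELISA 24 hours after compound. Gain or loss versus DMSO; cytotoxicity checked by SRB staining in parallel cultures.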
# CD69, CD69 (gene 969) = assay: BSK_LPS_CD69: BioMAP Diversity Plus: LPS Assay for CD69 Biomarker Activity (AID 2284303); settings: primary human HUVEC with PBMC
# Procedure, shortened: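 Human umbilical vein endothelial cells co-cultured with PBMC under LPS stimulation, chemical exposure 24 h; cell-surface CD69 measured by ELISA and fitted in the positive direction versus DMSO.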
# [7] = IUF_NPC2c_oligodendrocyte_migration_120hr: Leibniz Research Institute for Environmental Medicine (IUF) 120-hour Neural Progenitor Cell Migration Assay for Oligodendrocyte Migration (NPC2c) (AID 2284297);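 note: O4-positive oligodendrocyte migration distance divided by radial glia migration distance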
# Procedure, shortened: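 Using fetal brain neural progenitor spheres differentiating in N2 medium at 37C, compounds were present for 120 h. Oligodendrocyte migration distance, normalized to radial glia migration, was measured from imaged O4 staining.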
# [8] = IUF_NPC2a_radial_glia_migration_120hr: Leibniz Research Institute for Environmental Medicine (IUF) 120-hour Neural Progenitor Cell Migration Assay for Radial Glia Migration (NPC2a) (AID 2284298)
# Procedure, shortened: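 Exposure of 0.3 mm primary hNPC spheres runs day 0 to 120 h with a half-volume medium change at day 3. Fixed cells get Hoechst staining; high-content analysis of nuclear positions yields radial glia migration distance per well, compared against DMSO controls.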
# [9] = IUF_NPC2a_radial_glia_migration_72hr: Leibniz Research Institute for Environmental Medicine (IUF) 72-hour Neural Progenitor Cell Migration Assay for Radial Glia Migration (NPC2a) (AID 2284299)
# Procedure, shortened: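 Primary hNPC spheres, fetal brain GW 16-19, on PDL/laminin; DMEM/F12 3:1 + 1% N2. Compound dosed day 0, 7 conc. + SC, half-medium refresh day 3. 72 h brightfield, migration distance core-to-front (um), 4 directions averaged.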
# [10] = IUF_NPC2b_neuronal_migration_120hr: Leibniz Research Institute for Environmental Medicine (IUF) 120-hour Neural Progenitor Cell Migration Assay for Neuron Migration (NPC2b) (AID 2284300)
# Procedure, shortened: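 Fetal human NPC spheres migrate on PDL/laminin during 120 h compound treatment; neuronal migration distance, glia-normalized, scored versus DMSO control.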
# [11] = IUF_NPC3_neuronal_differentiation_120hr: Leibniz Research Institute for Environmental Medicine (IUF) 120-hour Neuronal Differentiation Assay (NPC3) (AID 2284301)
# Procedure, shortened: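 Human fetal (GW 16-19) neural progenitor spheres (0.3 mm) plated on poly-D-lysine/laminin in N2 differentiation medium, exposed 120 h at 37C with half-medium renewal day 3; 7 concentrations. TUBB3+ cells as % of Hoechst nuclei, CNN-identified; DMSO baseline.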
# [12] = IUF_NPC4_neurite_length_120hr: Leibniz Research Institute for Environmental Medicine (IUF) 120-hour Neuronal Morphology Assay for Neurite Length (NPC4) (AID 2284302)
# Procedure, shortened: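 Human fetal neural progenitor spheres (0.3 mm) plated on poly-D-lysine/laminin in N2 differentiation medium, exposed from day 0 for 120 h with half-medium refresh at day 3, 37C. Mean neurite length (um) of TUBB3-positive neurons from skeletonized immunostaining images; DMSO ≤0.1%.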
# [13] = IUF_NPC5_oligodendrocyte_differentiation_120hr: Leibniz Research Institute for Environmental Medicine (IUF) 120-hour Oligodendrocyte Differentiation Assay (NPC5) (AID 2284304; active = hit-call score of the fitted dose curve at least 0.9, where 1 is the maximum;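 note: primary human fetal neural progenitor spheres plated to migrate and differentiate; share of O4-positive cells among Hoechst nuclei found by CNN image analysis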)
# Procedure, shortened: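 After plating on poly-D-lysine/laminin, fetal-derived hNPC spheres differentiated for 120 h at 37C in compound-containing N2 medium, refreshed by half on day 3. O4 immunostaining over Hoechst nuclei in the migration zone gave oligodendrocyte percentage relative to DMSO.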
# [14] = IUF_NPC4_neurite_area_120hr: Leibniz Research Institute for Environmental Medicine (IUF) 120-hour Neuronal Morphology Assay for Neurite Area (NPC4) (AID 2284305; active = hit-call score of the fitted dose curve at least 0.9, where 1 is the maximum)
# Procedure, shortened: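 Human fetal neural progenitor spheres (0.3 mm) plated on poly-D-lysine/laminin in N2 differentiation medium, exposed 120 h (7 concentrations, DMSO ≤0.1%, half-medium refresh day 3). Fixed, TUBB3 immunostained; mean neurite area per neuron by Omnisphero skeletonization.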
# [15] = IUF_NPC2-5_cytotoxicity_72hr: Cytotoxicity Assessment at 72 hours in the Leibniz Research Institute for Environmental Medicine (IUF) Neural Progenitor Cell Migration and Differentiation Assay for Cytotoxicity (NPC2-5) (AID 2284306; active = hit-call score of the fitted dose curve at least 0.9, where 1 is the maximum;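 note: LDH release into supernatant measured by resorufin fluorescence marking membrane damage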)
# Procedure, shortened: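 Human fetal primary neural progenitor spheres (0.3 mm) plated on poly-D-lysine/laminin in N2 differentiation medium, exposed from day 0 at 37C. LDH-dependent resazurin-to-resorufin fluorescence in supernatant at 72 h; 7 concentrations, DMSO at most 0.1%.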
# [16] = IUF_NPC2-5_cytotoxicity_120hr: Cytotoxicity Assessment at 120 hours in the Leibniz Research Institute for Environmental Medicine (IUF) Neural Progenitor Cell Migration and Differentiation Assay (NPC2-5) (AID 2284307; active = hit-call score of the fitted dose curve at least 0.9, where 1 is the maximum)
# Procedure, shortened: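 Membrane-integrity loss is quantified by LDH in supernatant after five days of exposure of migrating, differentiating human fetal NPC spheres; seven serially diluted concentrations are tested with DMSO kept at or below 0.1%.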
# [17] = IUF_NPC2-5_cell_number_120hr: Cell Number Assessment at 120 hours in the Leibniz Research Institute for Environmental Medicine (IUF) Neural Progenitor Cell Migration and Differentiation Assay (NPC2-5) (AID 2284308);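 note: count of Hoechst-stained nuclei in migration zone around plated human neural progenitor spheres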
# Procedure, shortened: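 Seven-point serial dilutions plus solvent control were applied to plated 0.3 mm hNPC spheres at differentiation start, with medium half-replaced at day 3. Nuclei positive for Hoechst in the migration zone were enumerated at 120 h.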
# [18] = IUF_NPC2-5_viability_120hr: Viability Assessment at 120 hours in the Leibniz Research Institute for Environmental Medicine (IUF) Neural Progenitor Cell Migration and Differentiation Assay (NPC2-5) (AID 2284312)
# Procedure, shortened: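 Human fetal neural progenitor spheres (0.3 mm) plated on poly-D-lysine/laminin in N2 differentiation medium, exposed 120 h with half-medium refresh at day 3. Viability by alamar blue resazurin fluorescence; 7 concentrations, DMSO max 0.1%.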
compound,measurement,setting,value
C=CCOC(=O)CCC1CCCCC1,outcome,KRT18 (gene 3875),inactive
same,outcome,[1],inactive
same,outcome,[2],inactive
same,outcome,[3],inactive
same,outcome,[4],inactive
same,outcome,[5],inactive
same,outcome,[6],inactive
same,outcome,"CD69, CD69 (gene 969)",inactive
N#Cc1ccc(CC(=NNC(=O)Nc2ccc(OC(F)(F)F)cc2)c2cccc(C(F)(F)F)c2)cc1,outcome,[7],inactive
same,outcome,[8],inactive
same,outcome,[9],inactive
same,outcome,[10],inactive
same,outcome,[11],inactive
same,outcome,[12],inactive
same,AC50,[13],0.784 µM (active)
same,outcome,[14],inactive
same,outcome,[15],inactive
same,outcome,[16],inactive
same,outcome,[17],inactive
same,outcome,[18],inactive
CN(C)C(=N)N=C(N)N,outcome,[7],inactive
same,outcome,[8],inactive
same,outcome,[9],inactive
same,outcome,[10],inactive
same,outcome,[11],inactive
same,outcome,[12],inactive
same,outcome,[13],inactive
same,outcome,[15],inactive
same,outcome,[16],inactive
same,outcome,[17],inactive
same,outcome,[18],inactive
CC(=O)[C@H]1CC[C@H]2[C@@H]3CC=C4C[C@@H](O)CC[C@]4(C)[C@H]3CC[C@]12C,outcome,KRT18 (gene 3875),inactive
same,outcome,[1],inactive
same,outcome,[2],inactive
same,outcome,[3],inactive
same,outcome,[4],inactive
same,outcome,[5],inactive
same,outcome,[6],inactive
same,outcome,"CD69, CD69 (gene 969)",inactive
OC[C@H]1O[C@H](O[C@]2(CCl)O[C@H](CCl)[C@@H](O)[C@@H]2O)[C@H](O)[C@@H](O)[C@H]1Cl,outcome,KRT18 (gene 3875),inactive
same,outcome,[1],inactive
same,outcome,[2],inactive
same,outcome,[3],inactive
same,outcome,[4],inactive
same,outcome,[5],inactive
same,outcome,[6],inactive
same,outcome,"CD69, CD69 (gene 969)",inactive
COc1cc(C=O)ccc1OC(=O)C(C)C,outcome,KRT18 (gene 3875),inactive
same,outcome,[1],inactive
same,outcome,[2],inactive
same,outcome,[3],inactive
same,outcome,[4],inactive
same,outcome,[5],inactive
same,outcome,[6],inactive
same,outcome,"CD69, CD69 (gene 969)",inactive
Nc1cc([N+](=O)[O-])ccc1O,outcome,KRT18 (gene 3875),inactive
same,outcome,[1],inactive
same,outcome,[2],inactive
same,outcome,[3],inactive
same,outcome,[4],inactive
same,outcome,[5],inactive
same,outcome,[6],inactive
same,outcome,"CD69, CD69 (gene 969)",inactive
C[C@H]1C[C@@H]2[C@H]([C@@H](O)C[C@@]3(C)[C@H]2CC[C@]3(O)C(=O)CO)[C@@]2(C)C=CC(=O)C=C12,outcome,KRT18 (gene 3875),inactive
same,outcome,[1],inactive
same,outcome,[2],inactive
same,outcome,[3],inactive
same,outcome,[4],inactive
same,outcome,[5],inactive
same,outcome,[6],inactive
same,outcome,"CD69, CD69 (gene 969)",inactive
CCC(=O)OCc1ccccc1,outcome,KRT18 (gene 3875),inactive
same,outcome,[1],inactive
same,outcome,[2],inactive
same,outcome,[3],inactive
same,outcome,[4],inactive
same,outcome,[5],inactive
same,outcome,[6],inactive
same,outcome,"CD69, CD69 (gene 969)",inactive
NCCNCCN,outcome,KRT18 (gene 3875),inactive
same,outcome,[1],inactive
same,outcome,[2],inactive
same,outcome,[3],inactive
same,outcome,[4],inactive
same,outcome,[5],inactive
same,outcome,[6],inactive
same,outcome,"CD69, CD69 (gene 969)",inactive
CC(=O)OCCC(C)CC(C)(C)C (stereo not given),outcome,KRT18 (gene 3875),inactive
same,outcome,[1],inactive
same,outcome,[2],inactive
same,outcome,[3],inactive
same,outcome,[4],inactive
same,outcome,[5],inactive
same,outcome,[6],inactive
same,outcome,"CD69, CD69 (gene 969)",inactive
OC1OC[C@@H](O)[C@H](O)[C@H]1O (stereo not given in full),outcome,KRT18 (gene 3875),inactive
same,outcome,[1],inactive
same,outcome,[2],inactive
same,outcome,[3],inactive
same,outcome,[4],inactive
same,outcome,[5],inactive
same,outcome,[6],inactive
same,outcome,"CD69, CD69 (gene 969)",inactive
Cc1cc(C2(c3cc(C)c(O)cc3C)OS(=O)(=O)c3ccccc32)c(C)cc1O,outcome,KRT18 (gene 3875),inactive
same,outcome,[1],inactive
same,outcome,[2],inactive
same,outcome,[3],inactive
same,outcome,[4],inactive
same,outcome,[5],inactive
same,outcome,[6],inactive
same,outcome,"CD69, CD69 (gene 969)",inactive
CC[Si](OC(C)=O)(OC(C)=O)OC(C)=O,outcome,KRT18 (gene 3875),inactive
same,AC50,[1],6.87 µM (active)
same,outcome,[1],inactive
same,outcome,[2],inactive
same,outcome,[3],inactive
same,outcome,[4],inactive
same,outcome,[5],inactive
same,outcome,[6],inactive
same,outcome,"CD69, CD69 (gene 969)",inactive
